# The supplement of paper PMC10127200
# Structures can show the parent of a compound that is named as a salt.
# Tests used:
# Test in all cases: Euclidean distance of Cell Painting phenotypic profile (signed KS, 77 features) to DMSO centroid (dimensionless distance); 5 or 10 uM (library dependent); higher = stronger phenotypic change vs DMSO (phenoactivity)
# Details in all cases: 48 h
# 786-O = system: 786-O
# In short: (§1)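 Library compounds were applied at 10 or 5 uM, depending on the library, with 0.1% DMSO final, for 48 h to five cancer lines and a healthy fibroblast line. After staining, cells were imaged confocally at 20X across 9 fields per well, and Harmony extracted 77 features, each scored as a signed Kolmogorov-Smirnov statistic against vehicle wells on the same plate. Phenoactivity is the Euclidean distance between each profile and the median vehicle profile, with profiles first plate-position corrected, correlation-weighted and averaged over replicates at the top dose.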
# A549 = system: A549
# In short: as §1
# DU145 = system: DU145
# In short: as §1
# FB = system: FB
# In short: as §1
# HEPG2 = system: HEPG2
# In short: as §1
# OVCAR4 = system: OVCAR4
# In short: as §1
SMILES,Euclidean distance (786-O),Euclidean distance (A549),Euclidean distance (DU145),Euclidean distance (FB),Euclidean distance (HEPG2),Euclidean distance (OVCAR4)
C[C@H]1[C@H](NC(=O)/C(=N\OC(C)(C)C(=O)O)c2csc(N)n2)C(=O)N1S(=O)(=O)O [Aztreonam],1.13,0.951,1.05,1.15,0.888,1.53
C[N+]1(C)CCC(OC(=O)C(O)(c2ccccc2)C2CCCC2)C1 (centres undefined) [Glycopyrrolate],1.08,0.747,1.06,1.02,0.678,1.74
CN[C@@H]1[C@@H](O[C@H]2O[C@H](CO)[C@@H](N)[C@H](O)[C@H]2O)OC2C[C@@H](N)[C@@H](O[C@H]3[C@H](O)[C@@H](O)[C@H](N)C[C@@H]3N)OC2[C@@H]1O (some centres undefined) [Apramycin Sulfate],1.51,0.794,0.965,1.27,0.895,1.19
O=C(NCCS(=O)(=O)c1ccc(C(F)(F)F)cn1)c1ccc(Cl)cc1,0.975,1.54,1.57,0.817,0.723,1.18
CCc1c(Cl)c(O)c(Cl)c(O)c1C(=O)O[C@H]1[C@H](O)[C@H](OC)[C@H](OC/C2=C\C=C\C[C@H](O)/C(C)=C/[C@H](CC)[C@@H](O[C@@H]3OC(C)(C)[C@@H](OC(=O)C(C)C)[C@H](O)[C@@H]3O)/C(C)=C/C(C)=C/C[C@@H]([C@@H](C)O)OC2=O)O[C@@H]1C [Fidaxomicin],1.59,1.88,1.64,1.94,1.5,1.68
CC[C@H]1OC(=O)C[C@@H](O)[C@H](C)[C@@H](O[C@@H]2O[C@H](C)[C@@H](O[C@H]3C[C@@](C)(O)[C@@H](O)[C@H](C)O3)[C@H](N(C)C)[C@H]2O)[C@@H](CC=O)C[C@@H](C)C(=O)/C=C/C(C)=C/[C@@H]1CO[C@@H]1O[C@H](C)[C@@H](O)[C@@H](OC)[C@H]1OC [Tylosin],0.535,1.08,0.612,0.794,0.42,0.917
CC(/C=C1\SC(=S)N(CC(=O)O)C1=O)=C\c1ccccc1 [Epalrestat],1.29,1.2,0.915,1.45,0.723,0.848
C=CCOc1ccccc1OCC(O)CNC(C)C (centres undefined) [Oxprenolol HCl],0.863,0.819,1.56,1.21,0.783,0.994
CC(=O)Nc1nnc(S(N)(=O)=O)s1 [Acetazolamide],1.03,0.669,0.642,0.704,0.604,1.08
COc1ccccc1O [Guaiacol],0.884,0.854,0.891,1.19,0.511,1.43
CCCN(CCC)C(=O)C1=Cc2ccc(-c3ccc(C(=O)N4CCCC4)cc3)cc2N=C(N)C1 [Motolimod (VTX-2337)],1.67,2.04,1.35,1.27,2.18,2.2
CCN(CC)C(=O)C1(c2ccccc2)CC1CN (centres undefined) [Milnacipran HCl],1.2,1.04,0.974,1.14,0.468,0.854
CC[N+](CC)(CC)CC [Tetraethylammonium bromide],1.58,0.816,0.857,0.968,1.11,0.715
O=c1ccc2ccccc2o1 [Coumarin],1.02,0.975,1.08,1.25,0.824,1.2
CN[C@H](CC(C)C)C(=O)N[C@H]1C(=O)N[C@@H](CC(N)=O)C(=O)N[C@H]2C(=O)N[C@H]3C(=O)N[C@H](C(=O)N[C@H](C(=O)O)c4cc(O)cc(O)c4-c4cc3ccc4O)[C@H](O)c3ccc(c(Cl)c3)Oc3cc2cc(c3O[C@@H]2O[C@H](CO)[C@@H](O)[C@H](O)[C@H]2O[C@H]2C[C@](C)(N)[C@H](O)[C@H](C)O2)Oc2ccc(cc2Cl)[C@H]1O [Vancomycin HCl],0.545,0.761,0.862,0.465,0.611,0.795
COc1ccc(/C=C\c2cc(OC)c(OC)c(OC)c2)cc1O [Combretastatin A4],3.46,3.33,3.91,2.81,4.14,2.83
COc1ccc2cc1Oc1ccc(cc1)C[C@H]1c3cc(c(OC)cc3CCN1C)Oc1c(O)c(OC)cc3c1[C@H](C2)N(C)CC3 [Fangchinoline],4.67,4.12,3.78,4.61,5.01,4.4
COc1cccc2c1C(=O)c1c(O)c3c(c(O)c1C2=O)C[C@@](O)(C(=O)CO)C[C@@H]3O[C@H]1C[C@H](N)[C@H](O[C@@H]2CCCCO2)[C@H](C)O1 [Pirarubicin],3.6,4.43,3.47,4.28,4.37,4.83
O=C(CO)[C@@H](O)[C@H](O)[C@H](O)CO [Fructose],1.08,0.996,0.637,0.813,0.424,1.17
C=CC(=O)Nc1cc2c(Nc3ccc(F)c(Cl)c3)ncnc2cc1OCCCN1CCOCC1 [Canertinib (CI-1033)],1.57,2.51,1.4,1.25,0.69,2.05
COC(=O)c1ccc(O)cc1 [Methyl 4-hydroxybenzoate],0.944,0.453,0.654,0.862,0.627,1.19
O=c1[nH]c(=O)n([C@H]2C[C@H](O)[C@@H](CO)O2)cc1I [Idoxuridine],2.71,1.26,2.3,1.41,1.5,1.42
NC(=O)Nc1sc(-c2ccc(F)cc2)cc1C(N)=O,1.85,1.8,2.12,3.25,0.991,1
O=c1ncccn1[C@@H]1O[C@H](CO)[C@@H](O)[C@H]1O [Zebularine],1.2,1,0.895,0.816,0.887,0.492
